An excerpt weighted towards active compounds, which were near 3.6% of everything screened.
Rango complex inh: inhibitors of Rango-importin beta complex formation; Q14974; Rango CFP/YFP FRET sensor + importin beta, 45 min; Potency, µM (highest dose often 92.2 µM), without a hit: at the highest dose inhibition of complex formation; 340,000 compounds, 0.031% hits; AID 540263; calls by dose curve;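 further: potency means the concentration at half of the fitted maximal effect; 0% = DMSO wells and 100% = buffer wells lacking importin beta; nearly all actives have a fitted effect of over 15% in size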
Target sequence (Q14974 whole entry, looked up): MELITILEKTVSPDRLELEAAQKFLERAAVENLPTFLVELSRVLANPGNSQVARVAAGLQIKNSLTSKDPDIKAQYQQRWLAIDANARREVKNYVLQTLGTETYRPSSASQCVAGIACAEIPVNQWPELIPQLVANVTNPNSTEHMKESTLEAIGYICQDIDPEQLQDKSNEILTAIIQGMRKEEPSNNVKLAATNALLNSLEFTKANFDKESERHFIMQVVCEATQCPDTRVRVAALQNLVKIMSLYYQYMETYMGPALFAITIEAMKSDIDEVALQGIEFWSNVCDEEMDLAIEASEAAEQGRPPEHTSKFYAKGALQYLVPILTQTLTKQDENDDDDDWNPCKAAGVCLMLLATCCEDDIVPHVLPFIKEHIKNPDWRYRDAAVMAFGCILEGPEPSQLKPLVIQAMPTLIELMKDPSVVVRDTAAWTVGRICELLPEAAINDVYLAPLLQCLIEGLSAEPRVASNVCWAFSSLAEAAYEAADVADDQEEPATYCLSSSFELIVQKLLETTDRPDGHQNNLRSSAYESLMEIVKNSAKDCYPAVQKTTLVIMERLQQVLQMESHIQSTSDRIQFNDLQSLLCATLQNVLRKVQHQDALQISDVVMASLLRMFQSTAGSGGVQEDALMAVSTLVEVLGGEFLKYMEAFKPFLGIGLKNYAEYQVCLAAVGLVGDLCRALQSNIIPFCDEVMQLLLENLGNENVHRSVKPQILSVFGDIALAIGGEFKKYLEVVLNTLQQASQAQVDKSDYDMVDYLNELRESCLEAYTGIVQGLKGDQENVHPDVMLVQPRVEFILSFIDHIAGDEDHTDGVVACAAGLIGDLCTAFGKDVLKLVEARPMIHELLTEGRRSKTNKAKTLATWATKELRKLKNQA
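FRET biosensor Rango (snurportin 1 IBB between N-terminal EYFP and C-terminal Cerulean), 50 nM in PBS/1 mM DTT/0.02% Tween-20/0.1% BSA, preincubated 5 min RT with compound; 0.125 microM importin beta added, 45 min RT, CFP/YFP FRET ratio read.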
PLK1 PBD block: PLK1 (human) polo-box domain binding inhibition. 360,000 compounds, 2.8% hits. AID 720504. Potency, µM, for the others: max response, negative = inhibition, hits mostly inhibitors. P53350. Plk1 PBD binding of FITC phosphopeptide, fluorescence polarization; further: potency means the concentration at half of the fitted maximal effect; series mostly up to about 57 µM; on the % scale 0 is the no-effect control and ±100 the full control effect; nearly all actives have a fitted effect of over 65% in size
Rango dissoc inh: prevents RanGTP from dissociating the Rango-importin beta complex; O95149+P62826; Biochemical FRET Rango-importin beta, RanGTP-induced dissociation; Potency, µM (doses to about 46.1 µM), without a hit: at the top dose activity change, negative = inhibition; 340,000 compounds, 0.071% hits; AID 540253; calls by dose curve; further: potency means the concentration at half of the fitted maximal effect; % of control where 0% means no effect; nearly all actives have a fitted effect of over 45% in size
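Rango FRET biosensor (snurportin-1 IBB flanked by N-terminal EYFP and C-terminal CFP10) at 0.1 uM, with 0.25 uM importin beta in PBS, 1mM DTT, 0.02% Tween-20, 0.1% BSA. 0.6 uM Ran, 2mM GTP and 0.2 uM RCC1 were then added for 45 min at room temperature. Inhibition read as loss of FRET rise.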
PI5P4Ka inh: inhibitors of human PI5P4K alpha | P48426 | PI5P4Kalpha enzyme, ADP-Glo luminescence, 60 min; active compounds read low | max response, % | 330,000 compounds, 1.2% hits; active means max response of -50% or lower; inconclusive means between -30% and -50%; inactive means -30% or higher; further: value at the top dose of about 77 µM; on the % scale 0 is the no-effect control and ±100 the full control effect
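ADP-Glo luminescence end-point read after a 60 min room-temperature kinase reaction of PI5P4Kalpha plus substrate, initiated with ATP at 5 microM final. Buffer: 0.038 M HEPES pH 7.4, EGTA, 0.1% CHAPS, 5% DMSO.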
GCN5L2 inh: blocks human GCN5L2 histone acetyltransferase. GCN5L2 HAT assay, ThioGlo1 CoA-SH fluorescence. Potency, µM (doses to about 58.9 µM), inactives show at the top dose activity change, negative = inhibition, most hits filed as inhibitors. 390,000 compounds, 0.21% hits; further: potency means the concentration at half of the fitted maximal effect; on the % scale 0 is the no-effect control and ±100 the full control effect
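Compounds, pin-transferred from DMSO stocks, meet 20nM GCN5L2 for 15 min before the reaction begins with H3(1-25) peptide (75uM) and acetyl-CoA (70uM). Thiol-reactive ThioGlo1 reports CoA release over 20 min at room temperature.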
VDR inh: vitamin D3 receptor (human) inhibition. VDR-SRC2-3 peptide fluorescence polarization, 2 h. Potency, µM, without a hit: max response, negative = inhibition, hits mostly inhibitors. 400,000 compounds, 0.93% hits. AID 504847; further: potency means the concentration at half of the fitted maximal effect; on the % scale 0 is the no-effect control and ±100 the full control effect
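Fluorescence polarization assay measuring small-molecule disruption of VDR binding to the coregulator peptide SRC2-3. Compounds were pin-transferred (23 nl) into the reagent mix and incubated 2 h at room temperature before reading.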
Starred values were filed as active, the others as inactive; ? = inconclusive; nt = no result given; ! = not active in a repeat. Unless noted, the call rests on the fitted dose curve; in most records, active means well fitted curve in the direction sought with a large enough effect; inconclusive means small, poorly fitted or top-dose-only effect, or another doubt; inactive means no such curve, though single readings can be large; an effect the other way counts as inactive or inconclusive.

SMILES	Rango complex inh	PLK1 PBD block	Rango dissoc inh	PI5P4Ka inh	GCN5L2 inh	VDR inh
COc1ccc(NC(=O)C2CCN(C3=NS(=O)(=O)C(c4ccc(C)c(C)c4)=C3C)CC2)cc1OC	nt	nt	nt	nt	-0.8%	2.0%
Cn1c(CNC(=O)CSc2n[nH]c(-c3ccccc3Cl)n2)nc2ccccc21	nt	nt	nt	nt	3.8%	7.3%
COc1cccc(NC(=O)CCc2nnc3ccc(N4CCN(c5cccc(OC)c5)CC4)nn23)c1	-0.5%	5.97µM*	-9.8%	-4.7	0.8%	?
COc1cc(C(=O)NCCc2ccc(S(N)(=O)=O)cc2)cc(OC)c1OC	-2.1%	0.7%	-0.1%	nt	-3.1%	10.0%
CC(=O)c1ccc(NC(=O)CSc2nccn2Cc2ccc3c(c2)OCO3)cc1	nt	nt	nt	nt	-0.1%	-1.5%
COc1ccc(N2CC(C(=O)N/N=C/c3cccs3)CC2=O)cc1 (stereo not drawn)	-1.1%	23.8µM*	9.1%	0.8	-4.4%	-12.9%
O=c1oc2cc(O)ccc2cc1-c1nc2c(s1)CCc1ccccc1-2	?	3.77µM*	?	-22.5	-6.9%	-15.9%
C/[N+]([O-])=C\CC(=O)c1ccc(-c2ccccc2)cc1	0.4%	21.2µM*	-13.8%	-21.7	-7.8%	1.3%
COc1ccc(S(=O)(=O)Nc2cccc(-c3ccc4nncn4n3)c2)c(OC)c1	-1.0%	16.8µM*	11.5%	-3.8	-0.1%	?
COC(=O)c1ccccc1NC(=O)CCS(=O)(=O)c1ccc(Br)cc1	-4.9%	11.9µM*	-20.7%	?	-8.6%	?
Cc1cccc(-c2cc3nc(C)cc(C)n3n2)c1	0.4%	21.2µM*	-5.1%	-3.0	-4.7%	-0.7%
Cc1ccc(S(=O)(=O)NN2C(=O)/C(=C/c3ccc(C(=O)O)cc3)SC2=S)cc1	0.8%	-8.4%	-7.0%	-57.0*	1.3%	?
O=C(N/N=C/c1cc(Br)c(O)c(Br)c1)c1cc2c(ccc3ccccc32)o1	?	21.2µM*	?	-103.5*	?	-15.9%
NC(=O)c1c(NC(=O)CCCn2cnc([N+](=O)[O-])n2)sc2c1CCCC2	-0.1%	4.74µM*	4.8%	-20.5	-2.7%	44.7µM*
Fc1c(F)c(F)c(/C=N/NC(=S)Nc2cccnc2)c(F)c1F	-1.3%	-6.2%	2.8%	-11.3	2.5%	-15.3%
CCOC(=O)C1=C(C)N(C)C(=O)NC1c1cccc2ccccc12 (stereo not drawn)	3.4%	10.6µM*	4.9%	-18.2	?	?
C=C1C(=O)OC2C1CCC(C)=C1C(=O)C3OC3(C)C12 (stereo not drawn)	0.6%	18.9µM*	-1.1%	1.3	nt	?
Cc1ccccc1S(=O)(=O)NC(=O)C1(C)CCN1C(=O)C(C)(C)c1ccccc1 (stereo not drawn)	nt	1.2%	nt	-5.1	nt	nt
COc1ccc(-c2cc(C(F)(F)F)nc(SCC(=O)N3CCCCC3)n2)cc1	nt	nt	nt	nt	-8.2%	1.9%
Cc1ccc2nc(N3C(=O)C(O)=C(C(=O)c4ccco4)C3c3ccc(C)o3)sc2c1 (stereo not drawn)	?	13.4µM*	-19.1%	-51.6*	-6.2%	-29.2%
Cc1ccc(S(=O)(=O)N(CC(=O)Nc2ccccc2C(=O)O)c2cccc(Cl)c2C)cc1	0.1%	29.9µM*	8.3%	?	-22.6%	-27.8%
CC(C)c1nnc(SCC(=O)N2CCc3ccccc32)n1N	1.7%	?	-0.7%	0.0	-12.1%	79.4µM*
COC(=O)C#CC(=O)OC	nt	nt	nt	nt	-8.6%	0.7%
CC(C)CNC(=O)C1=CC(c2ccc3c(c2)OCO3)=NS(=O)(=O)N1C	nt	nt	nt	nt	-5.1%	3.8%
Cc1c(NC(=O)Nc2ccc([N+](=O)[O-])cc2)c(=O)n(-c2ccccc2)n1C	2.8%	9.47µM*	21.5%	?	-3.4%	?
CCOC(=O)c1c(C)oc2nc(C)nc(NCCCN3CCN(c4cccc(C)c4)C(C)C3)c12 (stereo not drawn)	nt	nt	nt	nt	-0.1%	16.0%
Cc1cccc(CNC(=O)c2ccc(NC(=O)N3CC(C)Sc4ccccc43)cc2)c1 (stereo not drawn)	nt	nt	nt	nt	0.5%	16.8%
